# PRMT1 inh: PRMT1 methyltransferase inhibitors, primary screen, biochemical, fluorescence polarization; AID 652257, 2013; Protein arginine N-methyltransferase 1 (Homo sapiens), Q99873; recombinant PRMT1, activity-based probe fluorescence polarization; inhibition, % at 2.79 µM; 1.3% of 370,000 active;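 active means inhibition above about 21% made by adding two undisclosed values, limit read from the data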
# Target sequence (Q99873 whole entry, looked up): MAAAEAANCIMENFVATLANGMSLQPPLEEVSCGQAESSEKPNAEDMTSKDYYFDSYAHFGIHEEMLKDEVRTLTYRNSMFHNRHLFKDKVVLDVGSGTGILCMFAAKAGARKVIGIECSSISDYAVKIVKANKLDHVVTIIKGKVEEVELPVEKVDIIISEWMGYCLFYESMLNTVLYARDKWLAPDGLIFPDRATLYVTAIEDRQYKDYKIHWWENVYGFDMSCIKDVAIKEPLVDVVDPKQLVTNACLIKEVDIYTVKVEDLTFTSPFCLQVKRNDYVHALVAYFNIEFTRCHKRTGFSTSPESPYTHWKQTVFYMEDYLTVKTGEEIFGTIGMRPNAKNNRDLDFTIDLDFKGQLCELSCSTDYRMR
# TLR9-MyD88 inh: inhibitors of TLR9-MyD88 association in cells, primary screen, cell-based, CHO, BLA complementation, fluorescence | 0.21% of 340,000 active | inhibition, % at 4.98 µM | Toll-like receptor 9 (Homo sapiens) + Myeloid differentiation primary response protein … | CCF4 FRET ratio;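 active means inhibition above the mean over all tested compounds plus 3 SD, cut at about 21% in these data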;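 further: 0% = DMSO only wells and 100% = clavulanate BLA inhibitor control wells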
# ABHD5-PLIN5 inh: ABHD5-PLIN5 interaction inhibitors, primary screen, cell lysate, split luciferase complementation, luminescence; Split G. princeps luciferase complementation, 4 h; inhibition, % at 4 µM; 0.78% of 360,000 active;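 active means inhibition above the mean inhibition across every tested compound plus 3 SD, cut at about 22% in these data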;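 further: 0% = DMSO only wells and the 100% control is not disclosed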
# rCAG RNA binder: binders of r(CAG) RNA repeats, primary screen, biochemical, fluorescence. r(CAG) RNA repeat, TO-PRO-1 dye displacement fluorescence. inhibition, % at 3 µM. 1.3% of 370,000 active. AID 651821, 2012;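 active means inhibition above the plate cutoff, the mean of all test compounds on that plate plus 3 SD, cut at about 35% in these data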;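 further: 0% = DMSO alone and 100% = 100 µM mitoxantrone as full dye displacement; higher means more dye released from RNA so lower well fluorescence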
# TLR4-MyD88 BLA: inhibitors of TLR4-MyD88 association in cells, primary screen, cell-based, HeLa CL3-4, BLA complementation, FRET ratio. Toll-like receptor 4 (Homo sapiens) + Myeloid differentiation primary response protein …. HeLa CL3-4 TLR4/MyD88 BLA complementation. AID 861, 2007. 0.18% of 200,000 active. inhibition, % at 8.4 µM; in the data active means inhibition above about 25%;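 further: 0% = vehicle and 100% = reference inhibitor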
# NOD2-RIPK2 inh: NOD2-RIPK2 binding disruptors in cells, primary screen, fluorescence, CHO cells, BLA complementation; CCF4 ratio; inhibition, % at 4.98 µM; Receptor-interacting serine/threonine-protein kinase 2 (Homo sapiens), O43353; 0.38% of 360,000 active; in the data active means inhibition above about 21%;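 further: 0% = vehicle only and 100% = reference blocker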
# rCAG bind conf: small molecules binding CAG repeat RNA – biochemical, fluorescence, confirmation; 70% of 4,300 active; r(CAG) RNA repeat, TO-PRO-1 dye displacement fluorescence; inhibition, % at 3 µM; shares compounds with rCAG RNA binder; AID 652065, 2013;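 active means inhibition above a per-plate cutoff, the mean inhibition of sample wells plus 3 SD, cut at about 35% in these data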;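 further: loss of TO-PRO-1 fluorescence as compound displaces dye from 1x1 AA loop RNA; 0% = DMSO only wells and 100% = 100 µM mitoxantrone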
# DNA CAG counter: displacement of TO-PRO-1 from CAG DNA duplex, counter-screen for rCAG RNA repeat binder project, biochemical, fluorescence, TO-PRO-1 dye, d(CAG) DNA oligo. d(CAG) DNA oligo TO-PRO-1 dye displacement. 94% of 4,300 active. AID 652068, 2013. shares compounds with rCAG RNA binder. inhibition, % at 3 µM;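 active means inhibition above its plate's cutoff, the mean test-well inhibition plus 3 SD, cut at about 4.8% in these data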;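 further: 0% = DNA dye mix with DMSO and 100% = 100 µM mitoxantrone; hits displace the dye from DNA and so lower well fluorescence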
# DNA CAG DR: inhibitors of DNA CAG/GTC TO-PRO-1 complex, dose response, counter-screen for rCAG RNA repeat binder project, biochemical, fluorescence, TO-PRO-1 dye. IC50, µM. AID 686960, 2013. shares compounds with rCAG RNA binder. 20% of 250 active. DNA CAG/GTC duplex TO-PRO-1 dye displacement fluorescence; in the data active means IC50 below about 10 µM
# Numbers without * were called inactive; . = no result shown. An excerpt weighted towards active compounds, which were near 3.3% of everything screened.
SMILES,PRMT1 inh,TLR9-MyD88 inh,ABHD5-PLIN5 inh,rCAG RNA binder,TLR4-MyD88 BLA,NOD2-RIPK2 inh,rCAG bind conf,DNA CAG counter,others
CCOc1ccc(N2C=Nc3ccc(OCC)cc3C2)cc1,1.4,-4.0,15.3,-5.6,.,-3.4,.,.,
CC(=O)O[C@H]1CC[C@@]2(C)C(=CC[C@H]3[C@@H]4CC[C@H](C(C)=O)[C@@]4(C)CC[C@@H]32)C1,-2.0,0.2,1.6,1.9,.,-6.5,.,.,
O=[N+]([O-])c1ccccc1C(=Nc1ccccc1)c1c(O)cc(O)cc1O,15.2,6.4,17.6,45.4*,.,8.6,11.9,7.7*,
C=CC[C@@]1(c2ccccc2)Oc2ccccc2-c2nc3ccccc3nc21,0.2,.,.,4.2,.,.,.,.,
COc1cccc(CC(=O)O[C@@H]2CCC[C@@]3(C(=O)N(Cc4ccccc4)c4ccccc43)[C@H]2NC(=O)CCc2ccccc2)c1,-0.6,.,.,8.7,.,.,.,.,
O=C(O)c1cc(-c2ccc(/C=N/Nc3ccc(Cl)cc3)o2)ccc1Cl,20.1,0.5,4.9,67.1*,-8.2,-4.4,67.5*,28.2*,
Cc1ccc(N2C(=O)CC(Sc3nccc(C)n3)C2=O)cc1 (stereo not given),4.3,-0.9,0.1,-1.0,.,-10.8,.,.,
O=[N+]([O-])c1c(NCCO)cc(N2CCCCCC2)c2nonc12,-1.7,-2.4,-6.7,2.9,.,-6.6,.,.,
Cc1ccc(S(=O)(=O)Oc2cccc(/C=N/n3cnnc3)c2)cc1,0.3,1.8,3.1,-3.5,3.7,12.5,.,.,
COc1ccc(S(=O)(=O)Nc2ccccc2C(=O)NCc2ccco2)cc1,2.2,4.9,2.6,11.8,-3.6,-10.9,.,.,
Cc1ccccc1OCCCC(=O)Nc1ccc(S(=O)(=O)Nc2onc(C)c2C)cc1,-4.1,-1.5,-5.5,52.0*,.,-1.7,34.0,9.4*,
COc1cccc(C2C(C(=O)c3cc4cccc(OC)c4o3)=C(O)C(=O)N2c2cc(C)on2)c1OC (stereo not given),4.5,-11.2,-17.1,57.2*,-7.0,-8.2,65.3*,25.3*,
COc1cc(OC)cc(-c2c(C#Cc3ccsc3)c3cc(-c4cc(F)cc(F)c4)ccc3n2C)c1,1.6,6.8,-7.2,9.0,.,9.2,.,.,
COc1ccc(Cc2nnc(SCC(=O)Nc3cc(Cl)ccc3C)[nH]c2=O)cc1,13.6,-9.9,-4.0,45.3*,.,-6.3,36.5*,8.2*,
Cn1ncc2c(Nc3ccc(Br)cc3)nc(Nc3ccc(Br)cc3)nc21,0.3,2.2,-4.3,49.4*,.,-12.0,33.4,13.5*,
COC(=O)CC1=NN(c2ccc(OC)cc2)C(=O)C1,2.2,3.3,7.0,42.7*,-21.5,-6.7,2.4,0.1,
COC(=O)CC#C[C@H](C)[C@@H](NS(=O)(=O)c1ccc([N+](=O)[O-])cc1)C(C)(C)C,1.8,.,.,2.9,.,.,.,.,
O=C(c1ccc(F)cc1Cl)N1CCN(S(=O)(=O)c2cccs2)CC1,-0.5,-11.9,-2.6,-3.5,.,3.8,.,.,
COC(=O)[C@]1(C#N)CC(=O)N(C)[C@@H]1c1ccccc1,-9.9,.,.,3.5,.,.,.,.,
O=C1CC(N2CCN(c3ccc(F)cc3)CC2)C(=O)N1c1ccc(F)cc1 (stereo not given),0.4,7.8,2.1,-6.5,.,-4.3,.,.,
COc1ccc(-n2c(SCC(=O)Nc3ccc(Oc4ccccc4)cc3)nnc2-c2ccc(C)cc2)cc1,2.1,.,.,8.8,.,.,.,.,

# Screening results (PubChem)
